Assay results from PubChem BioAssay (EPA / NIEHS).
Records with an inconclusive call do not appear. Activity calls are given as the source filed them. The calls were made as follows, unless noted: active = hit-call score of the fitted dose curve at least 0.9, where 1 is the maximum; inactive = score below 0.9.

Experiments:
[1] = CCTE_Shafer_MEA_dev_per_network_spike_spike_percent: CCTE's Neural Network Formation Assay for Percent of Spikes in a Network Spike, Shafer Lab (AID 2284054)
Summary of the method: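 Metric: fraction of spikes falling in a 0.05 s window at network-spike peaks. Recordings were made on days 5, 7, 9 and 12 and collapsed by trapezoidal AUC. Cultures were rat cortical neurons on MEA plates, dosed continuously from plating, re-dosed at media changes.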

[2] = CCTE_Shafer_MEA_dev_LDH: CCTE's Lactate Dehydrogenase Assay for Cytotoxicity in the Neural Network Formation Assay, Shafer Lab (AID 2284068; active = hit-call score of the fitted dose curve at least 0.9, where 1 is the maximum;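 also: exposure for twelve days from plating with re-dosing on DIV 5 and 9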)
Summary of the method: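 Cytotoxicity companion to network-formation recordings: rat cortical neurons received compound over 12 days of development, re-dosed at DIV 5 and 9 feeds. Viability was inferred from LDH enzyme activity relative to DMSO.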

[3] = CCTE_Shafer_MEA_dev_mutual_information_norm: CCTE's Neural Network Formation Assay for Mutual Information Normalization, Shafer Lab (AID 2284091);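 also: mutual information between electrodes summarised as area under curve across four recording days; potency is for a decrease in mutual information relative to DMSO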
Summary of the method: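 Shared information across electrodes, tracked on days 5, 7, 9 and 12 of network development and collapsed as trapezoidal area under the curve. Rat cortical cultures were treated continuously from plating, with treatment renewed at feeds on DIV 5 and 9; DMSO baseline, negative-direction fit.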

[4] = CCTE_Shafer_MEA_dev_correlation_coefficient_mean: CCTE's Neural Network Formation Assay for Mean Correlation Coefficient, Shafer Lab (AID 2284093);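 also: well mean pairwise spike train correlation integrated as AUC over recording days 5 to 12; potency fitted for loss of correlation relative to DMSO vehicle wells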
Summary of the method: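 Read-out: well-mean correlation coefficient of spike trains between electrode pairs, collapsed over four recording days as trapezoidal area-under-the-curve. Developing rat cortical neuron networks grown on MEAs received test chemical continuously from plating.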

[5] = CCTE_Mundy_HCI_Cortical_Synap_Neur_Matur_NeuriteSpotCountPerNeuriteLength: CCTE's Synaptogenesis and Neurite Maturation Assay in rat cortical cells for Neurite Spot Count per Neurite Length, Mundy Lab (AID 2284210)
Summary of the method: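 Synaptophysin spots per unit neurite length, measured by automated imaging of MAP2/synaptophysin/Hoechst-stained neurons. Cultures from rat cortex received chemical at DIV 7 with media change through DIV 12; glial growth arrested by AraC at DIV 5; DMSO baseline.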

[6] = CCTE_Mundy_HCI_Cortical_Synap_Neur_Matur_BPCount: CCTE's Synaptogenesis and Neurite Maturation Assay in rat cortical cells for Branch Point Count, Mundy Lab (AID 2284211)
Summary of the method: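 In this multiplexed morphology assay, cortical cells from rat receive chemicals at DIV 7 and are fixed at DIV 12, then immunostained and imaged; branch points are counted, with DMSO as baseline.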

[7] = CCTE_Mundy_HCI_Cortical_NOG_NeuriteCount: CCTE's Neurite Outgrowth Assay in rat cortical cells for Neurite Count, Mundy Lab (AID 2284212);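 also: cells fixed about two days after chemical exposure began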
Summary of the method: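 Rat cortical primary cells; compound added 2 h post-plating, 1/10 dilution of working solution. Anti-betaIII-tubulin/AF488 ICC; ArrayScan neurite count vs DMSO.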

[8] = CCTE_Mundy_HCI_Cortical_NOG_NeuriteLength: CCTE's Neurite Outgrowth Assay in rat cortical cells for Neurite Length, Mundy Lab (AID 2284213);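 also: neurites imaged about 48 to 50 h after chemical exposure began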
Summary of the method: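 First, rat primary cortical cells were plated and, 2 h later, given test chemical as a 1/10 dilution. Finally, βIII-tubulin immunostaining enabled automated imaging of neurite length.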

[9] = CCTE_Mundy_HCI_Cortical_Synap_Neur_Matur_NeuriteLength: CCTE's Synaptogenesis and Neurite Maturation Assay in rat cortical cells for Neurite Length, Mundy Lab (AID 2284214)
Summary of the method: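 Read-out: high-content imaging of MAP2-labelled neurites, with synaptophysin and Hoechst co-stain, in rat cortical cultures fixed at DIV 12. Activity fitted in positive direction relative to DMSO baseline.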

[10] = CCTE_Mundy_HCI_Cortical_Synap_Neur_Matur_NeuriteSpotCountPerNeuron: CCTE's Synaptogenesis and Neurite Maturation Assay in rat cortical cells for Neurite Spot Count per Neuron Count, Mundy Lab (AID 2284215)
Summary of the method: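 Read-out: neurite-associated synaptophysin puncta per neuron, imaged by high-content analysis after MAP2, synaptophysin and Hoechst staining. Rat primary cortical cultures, dosed DIV 7 through DIV 12; DMSO served as baseline.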

[11] = CCTE_Mundy_HCI_Cortical_Synap_Neur_Matur_SynapseCount: CCTE's Synaptogenesis and Neurite Maturation Assay in rat cortical cells for Synapse Count, Mundy Lab (AID 2284218)
Summary of the method: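 Read-out: synapse number per neuron, automated high-content imaging of fixed cells immunostained for MAP2 and synaptophysin plus Hoechst nuclei. Rat primary cortical cultures, AraC at DIV 5, chemical dosing DIV 7–12. Positive-direction fit relative to DMSO.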

[12] = CCTE_Mundy_HCI_hN2_NOG_NeuriteLength: CCTE's Neurite Outgrowth Assay in human hN2 cells for Neurite Length, Mundy Lab (AID 2284220; active = hit-call score of the fitted dose curve at least 0.9, where 1 is the maximum)
Summary of the method: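 Plate hNP1-derived neurons, then add chemical 2 h later as a 1/10 dilution. Stain with anti-βIII-tubulin then Alexa Fluor-488 secondary, and image automatically to measure neurite length.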

[13] = CCTE_Mundy_HCI_hN2_NOG_NeuronCount: CCTE's Neurite Outgrowth Assay in human hN2 cells for Neuron Count, Mundy Lab (AID 2284221; active = hit-call score of the fitted dose curve at least 0.9, where 1 is the maximum)
Summary of the method: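 Read-out is the number of betaIII-tubulin-positive neurons imaged by automated high-content analysis, with DMSO as negative control.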

[14] = CCTE_Mundy_HCI_Cortical_Synap_Neur_Matur_NeuriteCount: CCTE's Synaptogenesis and Neurite Maturation Assay in rat cortical cells for Neurite Count, Mundy Lab (AID 2284222);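 also: exposure from day 7 to day 12 in vitro with readout at day 12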
Summary of the method: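 Chemical exposure runs DIV 7–12 in rat cortical cultures, glia suppressed by AraC at DIV 5; measurement is at DIV 12. Imaging-derived neurite counts are fitted against DMSO baseline.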

[15] = CCTE_Mundy_HCI_Cortical_Synap_Neur_Matur_CellBodySpotCount: CCTE's Synaptogenesis and Neurite Maturation Assay in rat cortical cells for Cell Body Spot Count, Mundy Lab (AID 2284223)
Summary of the method: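 Read-out: cell body-associated synaptophysin puncta per neuron, imaged after MAP2, synaptophysin and Hoechst staining. Rat cortical cells, AraC DIV 5, chemical dosing DIV 7, fixation DIV 12. Activity fitted in positive direction relative to DMSO baseline.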

[16] = CCTE_Mundy_HCI_hNP1_Pro_ResponderAvgInten: CCTE's Proliferation Assay in human neuroprogenitor cells, Mundy Lab (AID 2284224; active = hit-call score of the fitted dose curve at least 0.9, where 1 is the maximum)
Summary of the method: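 Proliferation was scored as BrdU labelling intensity in human neural progenitors derived from WA09 embryonic cells, measured 26.25 hours after chemical dosing. Activity was fitted relative to DMSO.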

[17] = CCTE_Mundy_HCI_Cortical_NOG_NeuronCount: CCTE's Neurite Outgrowth Assay in rat cortical cells for Neuron Count, Mundy Lab (AID 2284236; active = hit-call score of the fitted dose curve at least 0.9, where 1 is the maximum;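 also: neurons counted by imaging betaIII-tubulin and Hoechst stained cortical cells; cells exposed to compound for about 48 hours before fixation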)
Summary of the method: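 Read-out: neuron number by high-content imaging of betaIII-tubulin (Alexa Fluor-488) and Hoechst-labelled rat primary cortical cells.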

[18] = CCTE_Mundy_HCI_Cortical_NOG_BPCount: CCTE's Neurite Outgrowth Assay in rat cortical cells for Branch Point Count, Mundy Lab (AID 2284237);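 also: branch points counted about two days after chemical exposure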
Summary of the method: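 Measured 50.33 h after dosing, this morphology endpoint uses rat primary cortical cultures labelled for betaIII-tubulin. Branch points are quantified by high-content imaging, with DMSO as negative control and baseline.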

[19] = CCTE_Mundy_HCI_hNP1_Casp3_7: CCTE's Caspase-Glo 3/7 Assay in human neuroprogenitor cells for Apoptosis, Mundy Lab (AID 2284240)
Summary of the method: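 Apoptosis is scored by activated caspase-3/7 luminescence in WA09-derived neural progenitor cells, measured 26.5 h after chemical dosing. Values represent gain of signal relative to DMSO vehicle.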

[20] = CCTE_Mundy_HCI_hNP1_CellTiter: CCTE's Cell Titer-Glo 2 Assay in human neuroprogenitor cells for Viability, Mundy Lab (AID 2284241; active = hit-call score of the fitted dose curve at least 0.9, where 1 is the maximum;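 also: a hit is a drop in ATP luminescence versus DMSO meaning reduced viability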)
Summary of the method: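 Human neural progenitor cells (hNP1, WA09-derived) were plated on poly-L-ornithine/laminin and grown 40 to 44 hours at 37 °C, 5% CO2 before chemical addition. Twenty-four hours later, ATP was measured by CellTiter-Glo luminescence; loss of signal versus DMSO indicates reduced viability.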

[21] = CCTE_Mundy_HCI_Cortical_Synap_Neur_Matur_NeuronCount: CCTE's Synaptogenesis and Neurite Maturation Assay in rat cortical cells for Neuron Count, Mundy Lab (AID 2284242; active = hit-call score of the fitted dose curve at least 0.9, where 1 is the maximum;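 also: hits reduce neuron count versus DMSO baseline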)
Summary of the method: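 Rat cortical cultures; AraC DIV 5; chemical dosing + media change DIV 7 to DIV 12 (288.33 h readout). Fix, Hoechst, anti-MAP2/anti-synaptophysin immunostain; HCI neuron count vs DMSO baseline.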

## CCC[CH2][Sn]([CH2]CCC)([CH2]CCC)[O][Sn]([CH2]CCC)([CH2]CCC)[CH2]CCC
[1]
  AC50: 77 nM (active)
[2]
  AC50: 32.8 nM (active)
[3]
  AC50: 34.5 nM (active)
[4]
  AC50: 33.5 nM (active)
[5]
  outcome: inactive
[6]
  AC50: 23 nM (active)
[7]
  AC50: 27.8 nM (active)
[8]
  AC50: 22.1 nM (active)
[9]
  AC50: 14.5 nM (active)
[10]
  AC50: 22.6 nM (active)
[11]
  AC50: 22 nM (active)
[12]
  AC50: 43.6 nM (active)
[13]
  AC50: 31.9 nM (active)
[14]
  outcome: inactive
[15]
  AC50: 31.1 nM (active)
[16]
  AC50: 125 nM (active)
[17]
  AC50: 31.1 nM (active)
[18]
  AC50: 27.7 nM (active)
[19]
  AC50: 115 nM (active)
[20]
  AC50: 57.2 nM (active)
[21]
  AC50: 10.8 nM (active)
